ATXN viability – cell viability loss in ATXN counter-screen; S2 cells (HEK-293 line with an ATXN2-luciferase reporter) viability, CellTiter-Fluor protease fluorescence, 24 h; Potency, µM (series often up to 56.7 µM), usual class: cytotoxic; actives 0.49% (n = 400,000); note: potency is the fitted concentration of half-maximal effect; nearly all actives have a fitted effect of over 40% in size
DRD3 antagonist – antagonists of human D3 dopamine receptor; P35462; D3R cells, DiscoveRx beta-arrestin luminescence, antagonist mode; hits give low values; max response, negative = inhibition, %; actives 2.5% (n = 360,000); AID 652054; in the data active = max response below about -50%; inconclusive = no clear call, values can overlap the other calls; note: % is set by controls: 0 for no effect and ±100 for the full control effect
Target sequence (P35462 whole entry, looked up): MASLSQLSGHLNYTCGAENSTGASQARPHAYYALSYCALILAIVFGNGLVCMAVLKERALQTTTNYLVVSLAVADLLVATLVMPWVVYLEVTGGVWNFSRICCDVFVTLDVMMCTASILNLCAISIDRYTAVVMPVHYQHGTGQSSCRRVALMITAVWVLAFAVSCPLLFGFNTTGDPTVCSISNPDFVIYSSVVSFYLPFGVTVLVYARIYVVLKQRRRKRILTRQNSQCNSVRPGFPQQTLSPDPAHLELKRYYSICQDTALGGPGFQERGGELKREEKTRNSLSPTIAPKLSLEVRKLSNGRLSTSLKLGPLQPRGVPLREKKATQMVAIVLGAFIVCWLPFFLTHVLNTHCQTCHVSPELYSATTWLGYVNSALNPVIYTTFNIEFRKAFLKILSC
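Cells expressing the human receptor were seeded at 1500 cells/well, incubated overnight at 37 degrees C in 5% CO2, then exposed to library compounds with dopamine controls for 90 minutes at 37 degrees C before luminescent detection.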
DRD3 agonist – D3 dopamine receptor (human) agonism; D3R DiscoveRx beta-arrestin cells, luminescence, 90 min; max activation, %; actives 0.58% (n = 410,000); AID 652048; P35462; in the data active = max activation above about 30%; note: 0% is about no effect
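Agonist-mode cell screen: cells plated at 1500/well and incubated overnight at 37 °C, then exposed to library compounds for 90 min at 37 °C. Detection reagent was added for 30–60 min at room temperature, and luminescence was read.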
IL1B secr inh – inflammasome signaling inhibition, IL-1 beta readout; activity change, % at 57.5 µM; actives 4.7% (n = 360,000); THP-1 LPS/ATP IL-1B secretion, AlphaLISA, 16 h; hits give low values; in the data active = activity change below about -50%; inconclusive = mostly about -30% to -49%; note: % is set by controls: 0 for no effect and ±100 for the full control effect
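Secreted IL-1B measured by AlphaLISA bead assay after 16 h compound exposure of THP-1 cells; compounds (final up to 57.5 uM) added 1 h before LPS (250 ng/mL) and ATP (1.25 mM) stimulation; lower signal means less secretion.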
a7 integrin act – activates integrin-mediated alleviation for muscular dystrophy; alpha7betagal myoblasts, beta-gal FDG fluorescence, 48 h; Potency, µM (top dose mostly 38.3 µM), without a hit: at the top dose activation, usual class: activators; actives 0.064% (n = 350,000);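 note: potency is the fitted concentration of half-maximal effect; 100% = response of the positive control SU9516; nearly all actives have a fitted effect of over 60% in size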
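Alpha7betagal+/- myoblasts (passage 13) were plated 16-24 hr, then exposed to compounds (1:260 dilution of DMSO stock) for 48 hours at 37C. After MPER lysis, β-galactosidase reporter activity was read as FDG fluorescence (ex 480/em 540) after 30 minutes.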
ATXN2 expr inh – reduces ATXN2 reporter expression in HEK-293 cells | Potency, µM (top dose mostly 57 µM), without a hit: at the highest dose activity change, negative = inhibition, most hits filed as inhibitors | AID 1745845 | HEK-293 ATXN2-luciferase reporter, luminescence, 24 h | actives 0.72% (n = 360,000); note: potency is the fitted concentration of half-maximal effect; % is set by controls: 0 for no effect and ±100 for the full control effect; nearly all actives have a fitted effect of over 55% in size
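ATXN2-luciferase reporter cells (luciferase flanked by upstream and downstream ATXN2 gene portions) were treated 24 h at 37 °C with compounds at up to 57 uM. SteadyGlo luminescence gave expression; GF-AFC fluorescence gave viability.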
* = called active by the depositor; i = inactive; u = inconclusive; x = no result given; [ ] = another dose, or the depositor's remark. Only some compounds are listed: those with a hit (about 7% of all), similar ones and a draw of the others. Unless noted, calls come from the whole dose curve; as a rule, active = well fitted curve in the direction sought with a large enough effect; inconclusive = small, poorly fitted or top-dose-only effect, or another doubt; inactive = no such curve, though single readings can be large; an effect the other way counts as inactive or inconclusive.

SMILES | ATXN viability | DRD3 antagonist | DRD3 agonist | IL1B secr inh | a7 integrin act | ATXN2 expr inh
CCOc1ccc(NS(=O)(=O)c2cc(NC(=O)C3CC3)ccc2C)cc1Br | i | 10 | 8 | -71* | 5% | -2%
CCCc1ccc(OCC(O)CN2CCN(c3ccccn3)CC2)cc1 (stereo not given) | i | -17 | 62* | -24 | u | -16%
Cc1cccn2c(=O)c(C=NCc3ccco3)c(Nc3ccc(SC(F)F)cc3)nc12 | i | 21 | 9 | -5 | 11% | u
Cc1nn(CC(=O)NCc2cc3ccccc3[nH]2)c(C)c1[N+](=O)[O-] | i | 3 | -1 | -65* | -12% | 8%
Cc1ccc(-c2nc3cccnc3o2)cc1NC(=O)COc1ccc(C(C)(C)C)cc1 | u | 103 | 79* | -9 | -46% | u
Cc1cc(C)cc(N(C(=O)c2ccc(Br)o2)C2C=CS(=O)(=O)C2)c1 (stereo not given) | i | -5 | -4 | -9 | 26% | -15%
O=C(Cc1c(F)cccc1Cl)NC1CCN(Cc2ccccc2)CC1 | u | u | -24 | -26 | -36% | 0%
COc1cccc(N2CCN(C(=O)CCS(=O)(=O)c3ccc4c(c3)oc(=O)n4C)CC2)c1 | u | 10 | -1 | 24 | u | 8%
N#Cc1cccc(OCCCN2CCC(C(O)(c3ccccc3)c3ccccc3)CC2)c1 | u | -86* | -11 | -57* | x | u
CC(=O)Nc1ccc(S(=O)(=O)N(C)CC(=O)NCCOc2ccccc2)cc1 | i | 5 | 3 | -24 | -10% | 6%
O=C(NCc1cccnc1)/C(=C\c1ccc(-c2ccc(Cl)c(Cl)c2)o1)S(=O)(=O)c1ccccc1 | x | -28 | -36 | -107* | -62% | 13µM*
O=C1c2ccccc2NC(c2ccccn2)N1c1ccc(Cl)cc1 (stereo not given) | i | 27 | -5 | 14 | 6% | 42%
CC(=O)Nc1cc(-c2cccnc2)cn2c(-c3ccc(F)cc3)cnc12 | u | 0 | 2 | 7 | x | 0%
CCOc1cccc(C(=O)N2CCCCC2c2cccnc2)c1 (stereo not given) | i | 4 | 1 | 20 | 0% | -1%
CCOC(=O)[C@H]1[C@H]2COc3ccccc3[C@@H]2N2C(=O)c3ccc(Cl)cc3NC(=O)[C@@]12C | i | -6 | -21 | -67* | 1% | -7%
CCN1CCN(c2sc(S(C)(=O)=O)nc2S(=O)(=O)c2ccc(C)cc2)CC1 | i | -20 | -6 | -85* | -65% | x
COc1cccc(CNC(=O)c2cccn2-c2nnc(N3CCCC3)s2)c1 | x | x | 3 | x | x | x
Cc1nc(Nc2ccccc2C(F)(F)F)sc1C(=O)N(C)C | i | -19 | -4 | -52* | -14% | 28%
CCc1ccc(NC(=O)CSc2nc3n[nH]c(C)c3c(=N)n2-c2ccccc2C)cc1 | u | x | -2 | x | x | -28%
Cc1cccc(CS(=O)(=O)Cc2ccc(C(=O)NCc3cccs3)o2)c1 | u | 6 | 32* | 3 | 11% | 0%
Cc1cc(C)nc(Sc2nc(Cl)nc(N(c3ccccc3)c3ccccc3)n2)n1 | i | 0 | -4 | -97* | -1% | -3%
CCOC(=O)C(=Cc1cc(=O)c(OC)co1)C(=O)OCC | u | 0 | -2 | -97* | -16% | u
O=C1C=C(Nc2ccccc2)C(=O)c2ccccc21 | u | -5 | -5 | 0 | -32% | -17%
Cc1c(C(=O)N/N=C/c2cccs2)nnn1-c1nonc1N | i | 9 | 36* | 7 | u | 1%
COC(=O)c1ccc2nc(-c3ccccc3)c(Cc3ccccc3C(F)(F)F)n2c1 | i | 14 | 1 | 17 | x | 6%
SMILES | ATXN viability | DRD3 antagonist | DRD3 agonist | IL1B secr inh | a7 integrin act | ATXN2 expr inh
C1CCN(CCC2CCCCN2)CC1 (stereo not given) | i | 20 | -6 | -8 | 1% | x
Cc1coc2cc3oc(=O)c(CCC(=O)NC4CC4)c(C)c3cc12 | i | 6 | 3 | -14 | -43% | 27%
COc1ccc(CNC(=O)Nc2nc(C(N)Cc3ccc(F)cc3)cs2)cc1 (stereo not given) | u | -18 | -9 | u | x | u
O=C1CN(C(=O)COc2ccc(Cl)cc2)C(c2ccc(F)cc2)c2cc(Br)ccc2N1 (stereo not given) | u | x | -1 | x | x | u
FC(F)(F)c1nnc2c(Sc3ccccc3)nc3ccc(Cl)cc3n12 | u | 4 | 9 | -70* | -45% | u
CCOC(=O)C(=O)CCCCCCl | i | x | x | x | x | 8%
O=C(c1cc(-c2ccc(Br)cc2)nc2ccccc12)N1CCN(c2ccccc2O)CC1 | i | 0 | 11 | -62* | 42% | 12%
O=C(/C=C/c1ccccc1)c1ccc2c(c1)OCCCCO2 | i | u | -8 | -78* | -65% | 55%
CC(O)(c1ccccc1)c1nc(-c2cccc(C(=O)O)c2)cs1 (stereo not given) | i | -10 | -7 | 29 | x | 51%
CCCCN(C(=O)CCC(=O)Nc1cc(C)on1)C(C(=O)NC1CCCC1)c1cccc(OC)c1 (stereo not given) | i | -19 | -2 | 12 | u | 8%
COc1cccc(N2CCN(C(=O)CN(c3ccc(C)cc3)S(=O)(=O)c3c(C)n[nH]c3C)CC2)c1 | i | -6 | 3 | 0 | 25% | -22%
CSc1cccc(-c2nnc(NC(=O)c3ccc4c(c3)OCCO4)o2)c1 | x | x | -10 | x | x | x
O=C1/C(=C/c2cccs2)SC(=S)N1CCC(=O)N1CCCCC1CCO (stereo not given) | i | 17 | -12 | -56* | -5% | 48%
COc1ccc2c(c1)OC[C@H]1[C@H]2N2C(=O)c3ccc(F)cc3NC(=O)[C@@]2(C)[C@H]1c1ccccc1 | i | -25 | -25 | -54* | -37% | -12%
Cc1ccc(/C=C/C(=O)OCC(=O)N(C)c2c(N)n(Cc3ccccc3)c(=O)[nH]c2=O)o1 | u | 1 | -1 | 10 | 1% | x
Nc1cc(N)nc(SCC(=O)Nc2ccc3c(c2)OCCCO3)n1 | i | -8 | 1 | -6 | u | 15%
COc1ccc(C(=S)N2CCN(C)CC2)cc1 | i | -74* | 2 | 12 | -8% | 4%
OCCN1CCN(CC/C=C2/c3ccccc3CSc3ccccc32)CC1 | i | -105* | -22 | 0 | -48% | x

Screening data as filed in PubChem.
